The full list was thinned out, with the strongest signals kept by preference.
Experiments:
Test in all cases: glycan array binding signal (z-score within array); higher = stronger binding
Conditions in all cases: glycan notation: IUPAC condensed, linker removed
[1] = target: Fuc(a1-2)Gal(b1-3)GlcNAc(b1-2)Man(a1-3)[Fuc(a1-2)Gal(b1-3)GlcNAc(b1-2)Man(a1-6)]Man(b1-4)GlcNAc(b1-4)GlcNAc
Outline: (§1)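 Glycan array data came from 3228 arrays in the Consortium for Functional Glycomics database, and only arrays with an available protein sequence were kept. Glycan names were put into IUPAC-condensed notation, and columns mapping to the same glycan were averaged. The binding signal is a within-array Z-score, averaged across arrays of one protein sequence run at different concentrations or buffers and across linkers. A negative Z-score can be read as non-binding.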

[2] = target: Fuc(a1-2)Gal(b1-3)GlcNAc(b1-3)[Neu5Ac(a2-6)Gal(b1-4)GlcNAc(b1-6)]Gal(b1-4)Glc
Outline: as §1

[3] = target: Fuc(a1-2)Gal(b1-4)Fuc(a1-3)]GlcNAc(b1-2)Man(a1-3)[Fuc(a1-2)Gal(b1-4)[Fuc(a1-3)]GlcNAc(b1-2)Man(a1-6)]Man(b1-4)GlcNAc(b1-4)GlcNAc
Outline: as §1

[4] = target: Fuc(a1-2)Gal(b1-4)GlcNAc(b1-3)[Fuc(a1-2)Gal(b1-4)GlcNAc(b1-6)]GalNAc
Outline: as §1

[5] = target: Fuc(a1-2)[Gal(a1-3)]Gal(b1-4)[Fuc(a1-3)]GlcNAc
Outline: as §1

[6] = target: Fuc(a1-2)[GalNAc(a1-3)]Gal(b1-4)GlcNAc(b1-3)Gal(b1-4)GlcNAc
Outline: as §1

[7] = target: Fuc(a1-2)[GalNAc(a1-3)]Gal(b1-4)GlcNAc(b1-3)[Fuc(a1-2)[GalNAc(a1-3)]Gal(b1-4)GlcNAc(b1-6)]GalNAc
Outline: as §1

[8] = target: Fuc(a1-2)[GalNAc(a1-3)]Gal(b1-4)[Fuc(a1-3)]GlcNAc(b1-3)GalNAc
Outline: as §1

[9] = target: Fuc(a1-2)[GalNAc(a1-4)]Gal(b1-4)GlcNAc
Outline: as §1

[10] = target: Fuc(a1-3)[Gal(b1-4)]GlcNAc(b1-2)Man(a1-3)[Fuc(a1-3)[Gal(b1-4)]GlcNAc(b1-2)Man(a1-6)]Man(b1-4)GlcNAc(b1-4)[Fuc(a1-6)]GlcNAc
Outline: as §1

[11] = target: Fuc(a1-3)[Gal(b1-4)]GlcNAc(b1-3)Gal(b1-4)[Fuc(a1-3)]GlcNAc
Outline: as §1

[12] = target: Gal(a1-3)Gal(b1-3)GlcNAc(b1-3)GalNAc
Outline: as §1

[13] = target: Gal(b1-3)GlcNAc(a1-3)Gal(b1-4)GlcNAc
Outline: as §1

[14] = target: Gal(b1-3)GlcNAc(b1-6)[Gal(b1-3)]GalNAc
Outline: as §1

[15] = target: Gal(b1-3)[Fuc(a1-4)]GlcNAc(b1-2)Man(a1-3)[Gal(b1-3)[Fuc(a1-4)]GlcNAc(b1-2)Man(a1-6)]Man(b1-4)GlcNAc(b1-4)[Fuc(a1-6)]GlcNAc
Outline: as §1

[16] = target: Gal(b1-4)GlcNAc(b1-2)Man(a1-3)[GlcNAc(b1-4)][Gal(b1-4)GlcNAc(b1-2)Man(a1-6)]Man(b1-4)GlcNAc(b1-4)GlcNAc
Outline: as §1

[17] = target: Gal(b1-4)GlcNAc(b1-3)Gal(b1-4)GlcNAc(b1-2)Man(a1-3)[Gal(b1-4)GlcNAc(b1-3)Gal(b1-4)GlcNAc(b1-2)Man(a1-6)]Man(b1-4)GlcNAc(b1-4)GlcNAc
Outline: as §1

[18] = target: Gal(b1-4)GlcNAc(b1-3)Gal(b1-4)GlcNAc(b1-3)GalNAc
Outline: as §1

[19] = target: Gal(b1-4)GlcNAc(b1-3)Gal(b1-4)GlcNAc(b1-3)[Gal(b1-4)GlcNAc(b1-3)Gal(b1-4)GlcNAc(b1-6)]GalNAc
Outline: as §1

[20] = target: Gal3S(b1-3)[Fuc(a1-4)]GlcNAc
Outline: as §1

[21] = target: Gal3S(b1-4)Glc
Outline: as §1

[22] = target: Gal3S4S(b1-4)GlcNAc
Outline: as §1

[23] = target: Gal6S(b1-4)GlcNAc6S
Outline: as §1

[24] = target: GalNAc(a1-3)GalNAc
Outline: as §1

[25] = target: GalNAc(a1-3)GalNAc(b1-3)Gal(a1-4)Gal(b1-4)Glc
Outline: as §1

[26] = target: GalNAc(b1-3)Gal
Outline: as §1

[27] = target: GalNAc3S(b1-4)GlcNAc
Outline: as §1

[28] = target: GlcNAc(b1-3)Gal(b1-4)GlcNAc(b1-2)Man(a1-3)[GlcNAc(b1-3)Gal(b1-4)GlcNAc(b1-2)Man(a1-6)]Man(b1-4)GlcNAc(b1-4)GlcNAc
Outline: as §1

[29] = target: GlcNAc(b1-3)Gal(b1-4)GlcNAc(b1-3)Gal(b1-4)GlcNAc(b1-3)Gal(b1-4)GlcNAc(b1-2)Man(a1-3)[GlcNAc(b1-3)Gal(b1-4)GlcNAc(b1-3)Gal(b1-4)GlcNAc(b1-3)Gal(b1-4)GlcNAc(b1-2)Man(a1-6)]Man(b1-4)GlcNAc(b1-4)[Fuc(a1-6)]GlcNAc
Outline: as §1

[30] = target: GlcNAc(b1-3)Gal(b1-4)GlcNAc(b1-6)[GlcNAc(b1-3)Gal(b1-3)]GalNAc
Outline: as §1

B1: LFA (Limax flavus) (protein)
chain: MSVLFLAASFLLLASFELVAAQGCPRQDPGDWIVIQRRLNADVNFYRGWADYKHGFGDLRCNFWLGNEKIHQLTSHGRYKLRVEFTFNNKSYFAEYSTFKILGEADKYKLQVGGYSGNAGDALTFHNGMAFSTNDRDNDADSIDCAKVYHGAWWYKTCHESNLNGKWGSKKYGEGLNWKAKTTFTATATSSLLKIKALK
glycan array binding signal (z-score) [1]: 0.702 | glycan array binding signal (z-score) [2]: -0.319 | glycan array binding signal (z-score) [3]: 1.54 | glycan array binding signal (z-score) [4]: -0.186 | glycan array binding signal (z-score) [5]: -0.137 | glycan array binding signal (z-score) [6]: -0.192 | glycan array binding signal (z-score) [7]: -0.241 | glycan array binding signal (z-score) [8]: -0.214 | glycan array binding signal (z-score) [9]: 3.52 | glycan array binding signal (z-score) [10]: -0.15 | glycan array binding signal (z-score) [11]: -0.217 | glycan array binding signal (z-score) [12]: 0.016 | glycan array binding signal (z-score) [13]: -0.103 | glycan array binding signal (z-score) [14]: -0.21 | glycan array binding signal (z-score) [15]: 0.669 | glycan array binding signal (z-score) [16]: 0.181 | glycan array binding signal (z-score) [17]: 2.97 | glycan array binding signal (z-score) [18]: 2.68 | glycan array binding signal (z-score) [19]: 2.39 | glycan array binding signal (z-score) [20]: -0.306 | glycan array binding signal (z-score) [21]: -0.271 | glycan array binding signal (z-score) [22]: -0.218 | glycan array binding signal (z-score) [23]: -0.066 | glycan array binding signal (z-score) [24]: 3.66 | glycan array binding signal (z-score) [25]: 13.1 | glycan array binding signal (z-score) [26]: -0.195 | glycan array binding signal (z-score) [27]: -0.277 | glycan array binding signal (z-score) [28]: -0.217 | glycan array binding signal (z-score) [29]: 0.314 | glycan array binding signal (z-score) [30]: -0.285

Reference: the supplement of paper PMC8728848
